{"source": "paper PMC5540273", "about": "(PLoS ONE, 2017);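 further: KINOMEscan kinase panel screen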", "data": [{"tested_on": "PIK3CB", "settings": "concentration: 1 μM,replicates: in singlicate; n = 1", "units": {"%Inh": "%"}, "values": [{"smiles": "CSc1nccc(-c2c(-c3ccc(F)cc3)ncn2CCCN2CCOCC2)n1.Cl", "note": "[SB-217146]", "%Inh": 0}, {"smiles": "Cc1ccc(C(=O)Nc2ccc(Oc3ccc4nc(NC(=O)C5CC5)cn4c3)c(F)c2)c(=O)n1-c1ccccc1", "%Inh": 0}, {"smiles": "CC(C)S(=O)(=O)N1CCN(Cc2ccc3c(c2)nc(NC(=O)c2ccsc2)n3C[C@H](O)c2ccccc2)CC1", "note": "[GW635815]", "%Inh": 0}, {"smiles": "CC(=O)Nc1nc2cnc(Nc3cc(NC(=O)c4cccc(CC(C)(C)C#N)c4)ccc3C)nc2s1", "%Inh": 66}, {"smiles": "Cn1ccc2ncnc(Oc3ccc(NC(=O)Nc4cccc(C(F)(F)F)c4)c(Cl)c3)c21", "%Inh": 19}, {"smiles": "O=C(Nc1n[nH]c2cc(-c3ccco3)ccc12)C1CC1", "note": "[SB-737447]", "%Inh": 0}, {"smiles": "COc1cccc(OC)c1C(=O)Nc1cccc(-c2nn3ccccc3c2-c2ccnc(Nc3cccc(F)c3)n2)c1", "note": "[GSK361065]", "%Inh": 0}, {"smiles": "CC(C)c1nc(-c2cccc(NS(=O)(=O)c3ccccc3)c2)c(-c2ccnc(Nc3ccc4c(c3)CN(C)CC4)n2)s1", "note": "[GSK1649598]", "%Inh": 11}, {"smiles": "Cn1ccc2ncnc(Oc3ccc(NC(=O)Nc4cncc(C(F)(F)F)c4)c(Cl)c3)c21", "%Inh": 0}, {"smiles": "FC(F)(F)c1cc(Br)cc(Nc2nccc(-c3cnn4ncccc34)n2)c1", "note": "[GW810578]", "%Inh": 16}, {"smiles": "CN(c1ccc2c(c1)nc(NCc1ccc(F)cc1)n2C)c1ccnc(Nc2ccc(CS(C)(=O)=O)cc2)n1.Cl", "note": "[GW813244]", "%Inh": 0}, {"smiles": "Cc1ccn2nc(-c3ccc(F)cc3)c(-c3ccncc3)c2c1.Cl", "note": "[GW457859]", "%Inh": 0}]}]}
